The text below walks through data of PubChem BioAssay (NCATS).

Experiment [1] can be described thus: HPAF-II 24hr Apoptosis Induction qHTS against the NCATS CANVASS Library (AID 1347356). The note with it: HPAF-II caspase-3/7 Caspase-Glo luminescence; series mostly up to 46.1 µM. Put shortly: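 500 HPAF-II cells/well; compounds in 11-pnt qHTS; 24 h, 37 C/5% CO2; Caspase-Glo 3/7 added, 15 min RT dark; luminescence read. Doxorubicin control.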
(In general: qHTS replaces the single test concentration by a dilution series.)

A short description of experiment [2]: HEK293 18hr Apoptosis Induction qHTS against the NCATS CANVASS Library (AID 1347357). Particulars: HEK293 caspase-3/7 Caspase-Glo luminescence; series mostly up to 46.1 µM. The method in brief:
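Natural products applied to HEK293 for 18 hr; Caspase-Glo 3/7 readout.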

A short description of experiment [3]: HPAF-II 12hr Apoptosis Induction qHTS against the NCATS CANVASS Library (AID 1347358). The note with it: HPAF-II caspase-3/7 Caspase-Glo luminescence; series mostly up to 46.1 µM. Put shortly: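 Caspase-Glo 3/7 luminescence (DEVD substrate) reports caspase activity in HPAF-II cells after 12 h compound treatment at 37 degrees C. Compounds were tested in an 11-point series. Doxorubicin served as control.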

The nature of experiment [4]: HEK293 24hr Apoptosis Induction qHTS against the NCATS CANVASS Library (AID 1347359). Particulars: HEK293 caspase-3/7 activation, Caspase-Glo luminescence; series mostly up to 46.1 µM. The method in brief:
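HEK293 cells (500/well, DMEM + 10% FBS) were exposed to compounds in an 11-point series for 24 hours at 37 degrees C, then caspase-3/7 activity was read by Caspase-Glo DEVD luciferase luminescence after 15 min.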

A short description of experiment [5]: HPAF-II 18hr Apoptosis Induction qHTS against the NCATS CANVASS Library (AID 1347360). The note with it: HPAF-II caspase-3/7 luminescence; series mostly up to 46.1 µM. The method in brief:
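Luminescent DEVD-substrate signal, proportional to caspase activity, is measured in HPAF-II cells after 18-hour treatment across a concentration series; doxorubicin serves as control.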

The nature of experiment [6]: HEK293 12hr Apoptosis Induction qHTS against the NCATS CANVASS Library (AID 1347361). The note with it: HEK293 caspase-3/7 Caspase-Glo luminescence; series mostly up to 46.1 µM. Put shortly: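 Luminescent caspase-3/7 signal, proportional to enzyme activity, was recorded from HEK293 cultures in DMEM + 10% FBS treated for 12 hours with titrated natural products (11 points). Doxorubicin (0.1nM - 4uM) served as control.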

Experiment [7] can be described thus: SDT Cancer Cell Toxicity qHTS against the NCATS CANVASS Library (AID 1347365). Also: nearly all actives have a fitted effect of over 60% in size. Also: potency is read from the fitted curve at half-maximal effect. The note with it: SDT dog glioma viability, ATP luminescence, 72 h; series mostly up to 46.1 µM. Put shortly: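 Luminescent ATP read-out (CellTiterGlo) after 72 hr compound exposure of dog glioma SDT cells, 500 per well. Eleven-point titrations; bortezomib titration run alongside as control.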

A short description of experiment [8]: G06 Cancer Cell Toxicity qHTS against the NCATS CANVASS Library (AID 1347368). Also: nearly all actives have a fitted effect of over 60% in size. Also: potency is read from the fitted curve at half-maximal effect. The note with it: G06 dog glioma cells, viability ATP luminescence, 72 h; series mostly up to 46.1 µM. The method in brief:
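ATP luminescence (CellTiterGlo) readout of cytotoxicity. Canine G06 glioma cells, 500/well, 72 hr incubation at 37C with compounds; bortezomib titration served as control.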

Experiment [9] in a line: MCF7 Cancer Cell Toxicity qHTS against the NCATS CANVASS Library (AID 1347369). Also: potency is read from the fitted curve at half-maximal effect. The note with it: MCF7 viability, ATP luminescence (CellTiter-Glo), 72 h. Put shortly:
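This 72 hr qHTS scored MCF7 viability by CellTiterGlo luminescence, with 500 cells/well; bortezomib titration ran as control.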

Experiment [10] is described as follows: J3T Cancer Cell Toxicity qHTS against the NCATS CANVASS Library (AID 1347371). Particulars: J3T dog glioma viability, ATP luminescence, 72 h; series mostly up to 46.1 µM. Put shortly:
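Dog glioma J3T, 500 cells/well; cpd 11-pt qHTS; 72 hr, 37C/5% CO2; CellTiterGlo ATP luminescence readout.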

Experiment [11] addresses Nuclear receptor subfamily 1 group I member 3 (Homo sapiens) (UniProt Q14994). The experiment can be described thus: qHTS for Constitutive Androstane Receptor (CAR) Antagonist screened against the NCATS CANVASS Library (AID 1347372).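 Also: cells stimulated with 50 nM CITCO agonist so inhibition reflects antagonism.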 Particulars: HepG2-hCAR-CYP2B6 luciferase, CITCO-stimulated antagonist mode; series mostly up to 46.1 µM. The method in brief: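 Cells were seeded and left 4hr to attach, then received compound at 11 concentrations and 50 nM CITCO. Following 24hr incubation, fluorescence viability and luciferase luminescence were read sequentially.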

Experiment [12] in a line: qHTS for Hypoxia signaling pathway (HIF-1) agonists against the NCATS CANVASS Library (AID 1347375). Particulars: HRE-bla ME-180 cells, HIF-1 beta-lactamase reporter, 17 h; series mostly up to 38.3 µM. The method in brief:
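Read-out: beta-lactamase FRET (CCF4-AM, ex 405, em 460 and 530 nm) after 2 h at room temperature. ME-180 cells stably carrying HRE-bla were treated 17 h at 37C with compounds in an 11-point concentration series.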

Experiment [13] can be described thus: 10-beta competent E. coli microbial cell viability qHTS against the NCATS CANVASS Library (AID 1347376). The note with it: E. coli 10-beta viability, BacTiter-Glo ATP luminescence, overnight; series mostly up to 46.1 µM. The method in brief:
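Luminescence from BacTiter-Glo ATP detection served as the viability read-out; bacteria (0.2 OD) had been incubated overnight at 37C with pin-transferred compounds at 11 concentrations.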

In experiment [14] the target is Luciferin 4-monooxygenase (Photinus pyralis) (UniProt P08659). The experiment can be described thus: Firefly luciferase counterscreen qHTS: Assay Interference Panel against the NCATS CANVASS Library (AID 1347363). The note with it: purified firefly luciferase, luminescence inhibition, 5 min; series mostly up to 57.5 µM. Put shortly: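 Purified P. pyralis luciferase was added to compounds (11-point series) preincubated 15 min at room temperature with substrate containing 0.013 mM D-luciferin and 0.013 mM ATP; luminescence was read after 5 min.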
Luciferin 4-monooxygenase (Photinus pyralis), sequence (P08659 whole entry, looked up): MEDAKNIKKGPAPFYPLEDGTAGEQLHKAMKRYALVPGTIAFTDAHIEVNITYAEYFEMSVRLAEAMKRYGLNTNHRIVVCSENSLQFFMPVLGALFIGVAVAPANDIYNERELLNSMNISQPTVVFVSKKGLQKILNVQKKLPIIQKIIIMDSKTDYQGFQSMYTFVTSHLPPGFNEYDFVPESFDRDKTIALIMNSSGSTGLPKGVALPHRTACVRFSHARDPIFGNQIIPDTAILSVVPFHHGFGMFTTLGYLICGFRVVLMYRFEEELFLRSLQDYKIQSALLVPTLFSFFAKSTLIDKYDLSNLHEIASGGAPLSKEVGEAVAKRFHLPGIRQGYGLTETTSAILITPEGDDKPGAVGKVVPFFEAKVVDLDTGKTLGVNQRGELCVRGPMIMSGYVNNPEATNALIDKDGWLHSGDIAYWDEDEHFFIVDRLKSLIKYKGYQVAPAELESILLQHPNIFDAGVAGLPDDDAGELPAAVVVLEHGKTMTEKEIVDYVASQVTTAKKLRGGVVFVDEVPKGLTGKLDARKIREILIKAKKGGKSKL

Experiment [15] in a line: KB-8-5-11 Cancer Cell Toxicity qHTS against the NCATS CANVASS Library (AID 1347364). Also: nearly all actives have a fitted effect of over 75% in size. The note with it: KB-8-5-11 MDR cells viability, CellTiter-Glo, 72 h; series mostly up to 46.1 µM. Put shortly: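 CellTiter-Glo luminescence after 72 h exposure; 500 KB-8-5-11 cells/well, DMEM/10% FBS, 37C, 5% CO2; compounds in 11-pt qHTS. Follow-up confirmation included medium with 1uM tariquidar.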

Experiment [16] is described as follows: KB-3-1 Cancer Cell Toxicity qHTS against the NCATS CANVASS Library (AID 1347366). Also: nearly all actives have a fitted effect of over 75% in size. The note with it: KB-3-1 viability, CellTiter-Glo luminescence, 72 h; at 46.1 µM (top of the series). Put shortly:
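Cytotoxicity toward KB-3-1 cells (500/well, DMEM + 10% FBS) was scored by CellTiter-Glo luminescence following 72 hr exposure at 37C, with bortezomib titrated as control.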

Experiment [17] is described as follows: qHTS for ATAD5 Agonist screened against the NCATS CANVASS Library (AID 1347367).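 Also: luciferase reporter driven by ATAD5 which rises upon DNA damage.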 The note with it: HEK293T ATAD5-luciferase reporter, luminescence, 16 h; series mostly up to 46.1 µM. The method in brief: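 Genotoxicity was scored as increased ATAD5-luciferase luminescence in HEK293T after 16hr of exposure, with cell viability measured by fluorescence beforehand in the same well.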

Experiment [18] can be described thus: qHTS for ATAD5 Antagonist screened against the NCATS CANVASS Library (AID 1347370).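 Also: HEK293T cells carrying an ATAD5 luciferase reporter co-treated with 10 µM 5-fluorouridine; nearly all actives have a fitted effect of over 65% in size.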 The note with it: HEK293T-ATAD5-luc, 5-FUrd stimulated, luminescence, 16 h; series mostly up to 46.1 µM. The method in brief:
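HEK293T-ATAD5 luc reporter, 2000 cells/well; 5hr attach; cpd + 10 uM 5-FUrd; 16hr 37C, 5% CO2. Readouts: CellTiter-Fluor fluorescence (1hr), then Amplite luciferase luminescence (30min RT).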

The target in experiment [19] is Nuclear receptor subfamily 1 group I member 3 (Homo sapiens) (UniProt Q14994). In words: qHTS for Constitutive Androstane Receptor (CAR) Agonist screened against the NCATS CANVASS Library (AID 1347373).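 Also: every well also contained 1.5 µM PK11195 alongside the test compound.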 The note with it: HepG2-hCAR-CYP2B6 luciferase reporter, ONE-Glo luminescence; series mostly up to 46.1 µM. The method in brief: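 Luciferase read-out (ONE-Glo, 30 min RT) of CYP2B6-2.2kb promoter activity in double-stable HepG2-hCAR cells after 24hr compound exposure with 1.5uM PK11195 present; viability measured first by CellTiter-Fluor.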
Nuclear receptor subfamily 1 group I member 3 (Homo sapiens), sequence (Q14994 whole entry, looked up): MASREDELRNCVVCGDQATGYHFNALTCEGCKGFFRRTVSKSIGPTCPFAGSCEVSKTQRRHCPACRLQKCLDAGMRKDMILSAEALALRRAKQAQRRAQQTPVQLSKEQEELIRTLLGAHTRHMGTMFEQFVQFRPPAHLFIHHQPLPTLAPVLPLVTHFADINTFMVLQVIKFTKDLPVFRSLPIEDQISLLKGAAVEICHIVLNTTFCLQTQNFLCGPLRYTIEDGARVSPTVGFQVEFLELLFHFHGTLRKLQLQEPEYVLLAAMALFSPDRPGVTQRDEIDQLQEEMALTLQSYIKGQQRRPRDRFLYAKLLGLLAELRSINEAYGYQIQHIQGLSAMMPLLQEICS

Experiment [20] in a line: qHTS for Hypoxia signaling pathway (HIF-1) antagonists against the NCATS CANVASS Library (AID 1347374).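 Also: HRE-bla ME-180 cells stimulated with cobalt chloride to stabilize HIF-1alpha; nearly all actives have a fitted effect of over 60% in size.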 Particulars: HRE-bla ME-180 cells, HIF-1 beta-lactamase reporter, CoCl2; series mostly up to 38.3 µM. Put shortly: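 Beta-lactamase reporter under HRE control in ME-180 cells; CoCl2 stimulus (60 uM solution as added), compounds 11-pt qHTS, 17 h 37C. CCF4 dye 2 h RT, 460/530 nm emission. CellTiter-Glo viability in same wells.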

Structures are written as SMILES. Records with an inconclusive call do not appear. The source made the active and inactive calls. Calls follow the shape of the dose curve; as a rule, active = well fitted curve in the direction sought with a large enough effect; inconclusive = small, poorly fitted or top-dose-only effect, or another doubt; inactive = no such curve, though single readings can be large; an effect the other way counts as inactive or inconclusive.

For `O=c1cc(-c2ccccc2)oc2c(O)c(O)ccc12`, the call in experiment [1], in experiment [2], in [3], in experiment [4], in experiment [5] and in [6] was inactive. The outcome in experiment [10], in experiment [11], in experiment [12] and in [13] was inactive. Also, the Potency is 4.18 µM (active) in experiment [7], 9.35 µM (active) in experiment [8] and 13.1 µM (active) in experiment [9].

Regarding `O=C(O)c1cc(O)c(O)c(O)c1`, the result in [1], in [2], in experiment [3], in experiment [4], in experiment [5] and in [6] was inactive. Also, the molecule was classed as inactive in [14], in experiment [15], in [16], in experiment [17], in experiment [18] and in experiment [10]. The molecule was classed as inactive in [11], in [19], in experiment [20], in experiment [12] and in experiment [13]. The Potency entry in experiment [7] and in experiment [8] was “inactive” throughout.
